# Results from PubChem BioAssay (EPA / NIEHS).
# Inconclusive results are not listed. Active and inactive are the calls of the source. How the source made its calls, unless noted: active means hit-call score of the fitted dose curve at least 0.9, where 1 is the maximum; inconclusive means response in the unintended direction; inactive means score below 0.9.
# Key:
# [1] = TOX21_p53_BLA_p2_viability: Viability Assessment in the Tox21 HCT-116 p53 Agonism Beta-lactamase Assay, Phase 2 (AID 2283591);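 further: compound exposure lasted 16 h at 37 °C; actives lower the ATP signal meaning cytotoxicity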
# Summary of the method: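 HCT116 p53-bla cells, 4000/well, dosed after 5 h plating (217-fold dilution of DMSO stocks) and incubated 16 h at 37C. Viability taken as cellular ATP by CellTiter-Glo luminescence after 30 min RT; signal loss marks cytotoxicity.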
# [2] = TOX21_p53_BLA_p3_viability: Viability Assessment in the Tox21 HCT-116 p53 Agonism Beta-lactamase Assay, Phase 3 (AID 2283593);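 further: cells exposed to compound for 16 h before reading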
# Summary of the method: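 HCT116 cells, 4000/well, dosed 5 h after plating by pin transfer (217-fold dilution from DMSO stock) and incubated 16 h at 37C, 5% CO2. Viability read as ATP luminescence with CellTiter-Glo after 30 min at room temperature.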
# [3] = TOX21_p53_BLA_p4_viability: Viability Assessment in the Tox21 HCT-116 p53 Agonism Beta-lactamase Assay, Phase 4 (AID 2283597);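 further: hits lower the luminescence signal meaning cytotoxicity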
# Summary of the method: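 Cytotoxicity was inferred from loss of CellTiter-Glo luminescence. HCT116 cells had been dosed with compounds after 5 h plating, incubated 16 h at 37C and 5% CO2, and exposed to the CCF4-AM substrate for 2 h.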
# [4] = CCTE_Harrill_HTTr_Viability_MCF7: CCTE's 6-hour Cell Viability Assessment for the High-Throughput Transcriptomics (HTTr) Platform, in MCF-7 cells cultured in DMEM + 10% fetal bovine serum, Harrill Lab (AID 2284010; active means hit-call score of the fitted dose curve at least 0.9, where 1 is the maximum; inactive means score below 0.9)
# Summary of the method: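 Eight-point concentration series, six-hour exposure. Propidium iodide exclusion imaged to assess membrane integrity as a cytotoxicity readout; bidirectional fitting was done with DMSO as negative control and activity baseline.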
# [5] = CCTE_Harrill_HTTr_Apoptosis_MCF7: CCTE's 6-hour Apoptosis Assessment for the High-Throughput Transcriptomics (HTTr) Platform, in MCF-7 cells cultured in DMEM + 10% fetal bovine serum, Harrill Lab (AID 2284011; active means hit-call score of the fitted dose curve at least 0.9, where 1 is the maximum; inactive means score below 0.9)
# Summary of the method: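 MCF-7 cells in DMEM + 10% fetal bovine serum were exposed to chemicals for 6 hours over an eight-point dilution series. Caspase-3/7 activation was imaged by high content imaging with CellEvent Caspase 3/7 Green; bidirectional fitting used DMSO as baseline.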
# [6] = CCTE_Harrill_HTTr_CellCount_MCF7: CCTE's Cell Proliferation Assessment for the High-Throughput Transcriptomics (HTTr) Platform, Harrill Lab (AID 2284012);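 further: count of Hoechst-stained nuclei per well by high-content imaging in MCF-7 cells; cells exposed to compound for six hours; intended direction is loss of nuclei count meaning fewer cells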
# Summary of the method: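 For this full-screen endpoint, MCF-7 cultures received eight compound dilutions for six hours. Well nuclei counts from Hoechst imaging were analyzed relative to DMSO.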
# [7] = molecular target: Cellular tumor antigen p53 (Homo sapiens) (UniProt P04637); assay: TOX21_p53_BLA_p5_ratio: Tox21 HCT-116 p53 Agonism Beta-lactamase Assay, Ratio, Phase 5 (AID 2283599)
# Cellular tumor antigen p53 (Homo sapiens), sequence (P04637 whole entry, looked up): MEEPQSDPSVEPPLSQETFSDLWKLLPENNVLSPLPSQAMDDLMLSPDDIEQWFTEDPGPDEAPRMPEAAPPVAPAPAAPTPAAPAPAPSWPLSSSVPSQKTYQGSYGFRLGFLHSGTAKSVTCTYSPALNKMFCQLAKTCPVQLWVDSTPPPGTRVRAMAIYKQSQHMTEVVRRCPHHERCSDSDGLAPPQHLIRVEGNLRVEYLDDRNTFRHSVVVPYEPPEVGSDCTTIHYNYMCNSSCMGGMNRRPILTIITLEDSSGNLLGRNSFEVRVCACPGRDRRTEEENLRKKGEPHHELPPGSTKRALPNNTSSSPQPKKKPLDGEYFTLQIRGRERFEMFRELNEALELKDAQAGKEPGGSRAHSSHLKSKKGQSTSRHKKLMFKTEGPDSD
# Summary of the method: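 HCT-116 p53-bla cells (4000/well) plated 5 h, dosed with compound (217-fold DMSO dilution) for 16 h at 37 C; CCF4-AM substrate 2 h at room temperature. Activity is the 460/530 nm emission ratio (405 nm excitation), fitted in gain-of-signal direction versus DMSO.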
# [8] = TOX21_p53_BLA_p5_viability: Viability Assessment in the Tox21 HCT-116 p53 Agonism Beta-lactamase Assay, Phase 5 (AID 2283600)
# Summary of the method: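 Luciferase-coupled ATP quantitation of cells treated for 16 h (37C, 5% CO2) with test chemicals delivered in DMSO via a 217-fold dilution; 4000 cells/well; reagent incubated 30 min at room temperature before luminescence reading.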
# [9] = molecular target: Cellular tumor antigen p53 (Homo sapiens) (UniProt P04637); assay: TOX21_p53_BLA_p4_ratio: Tox21 HCT-116 p53 Agonism Beta-lactamase Assay, Ratio, Phase 4 (AID 2283601)
# Summary of the method: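 HCT-116 p53 beta-lactamase reporter cells (4000/well) preincubated 5 h, then compound (217-fold dilution of DMSO stock) for 16 h at 37C. CCF4-AM substrate added 2 h at room temperature; 460/530 nm emission ratio fitted upward versus DMSO.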
# [10] = molecular target: Cellular tumor antigen p53 (Homo sapiens) (UniProt P04637); assay: TOX21_p53_BLA_p3_ratio: Tox21 HCT-116 p53 Agonism Beta-lactamase Assay, Ratio, Phase 3 (AID 2283596)
# Summary of the method: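 Cells were seeded at 4000/well, rested 5 h at 37C, then dosed with DMSO compound solutions (217-fold dilution) for 16 h. CCF4-AM substrate was loaded for 2 h at room temperature, and the 460/530 nm emission ratio was fitted for gain of signal versus DMSO.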
# [11] = molecular target: Thyroid hormone receptor alpha (Rattus norvegicus) + Thyroid hormone receptor beta (Rattus norvegicus) (UniProt P18113+P63059); assay: TOX21_TR_LUC_GH3_Agonist_Followup: Tox21 GH3 Thyroid Hormone Receptor Agonism Luciferase Follow-Up Assay (AID 2283939)
# Thyroid hormone receptor alpha (Rattus norvegicus) + Thyroid hormone receptor beta (Rattus norvegicus), sequence (P63059 whole entry, looked up): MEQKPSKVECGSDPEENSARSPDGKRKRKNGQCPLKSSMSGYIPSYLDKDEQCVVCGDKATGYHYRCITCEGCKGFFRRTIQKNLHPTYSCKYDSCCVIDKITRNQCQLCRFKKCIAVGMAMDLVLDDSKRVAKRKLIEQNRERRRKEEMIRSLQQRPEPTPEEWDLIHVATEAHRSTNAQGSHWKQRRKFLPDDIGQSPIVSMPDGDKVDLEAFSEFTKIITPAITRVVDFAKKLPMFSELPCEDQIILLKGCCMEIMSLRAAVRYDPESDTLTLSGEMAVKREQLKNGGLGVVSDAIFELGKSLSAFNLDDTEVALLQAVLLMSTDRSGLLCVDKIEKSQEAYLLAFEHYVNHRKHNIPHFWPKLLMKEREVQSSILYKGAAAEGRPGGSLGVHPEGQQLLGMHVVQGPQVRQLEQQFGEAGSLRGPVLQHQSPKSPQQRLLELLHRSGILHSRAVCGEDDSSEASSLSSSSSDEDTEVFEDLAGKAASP
# Thyroid hormone receptor alpha (Rattus norvegicus) + Thyroid hormone receptor beta (Rattus norvegicus), sequence (P18113 whole entry, looked up): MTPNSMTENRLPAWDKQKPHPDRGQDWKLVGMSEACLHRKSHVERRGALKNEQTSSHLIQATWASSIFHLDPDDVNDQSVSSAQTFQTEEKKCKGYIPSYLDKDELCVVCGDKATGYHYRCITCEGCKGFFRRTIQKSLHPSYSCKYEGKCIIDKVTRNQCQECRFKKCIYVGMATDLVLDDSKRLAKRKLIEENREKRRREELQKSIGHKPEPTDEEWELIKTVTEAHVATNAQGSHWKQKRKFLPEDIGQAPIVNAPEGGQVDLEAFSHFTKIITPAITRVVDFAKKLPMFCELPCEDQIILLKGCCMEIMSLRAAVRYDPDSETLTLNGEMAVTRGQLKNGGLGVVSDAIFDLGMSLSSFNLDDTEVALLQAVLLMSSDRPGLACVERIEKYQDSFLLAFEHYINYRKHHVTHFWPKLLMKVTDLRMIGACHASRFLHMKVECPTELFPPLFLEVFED
# Summary of the method: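 Agonist-mode confirmatory run: 15 concentrations (5 nM to 92 uM final) on GH3 rat pituitary cells, 24 h at 37C/5% CO2, T3 as positive control. Luminescence read with ONE-Glo after 30 min.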
# THRA (gene 7067) = THRA (gene 7067) (UniProt P10827); assay: TOX21_TRA_COA_Agonist_Followup_ratio: Tox21 Thyroid Hormone Receptor alpha Agonism through Coactivator Recruitment Follow-Up Assay, Ratio (AID 2283948; active means hit-call score of the fitted dose curve at least 0.9, where 1 is the maximum; inactive means score below 0.9)
# THRA (gene 7067), sequence (P10827 whole entry, looked up, the tested form may be a part): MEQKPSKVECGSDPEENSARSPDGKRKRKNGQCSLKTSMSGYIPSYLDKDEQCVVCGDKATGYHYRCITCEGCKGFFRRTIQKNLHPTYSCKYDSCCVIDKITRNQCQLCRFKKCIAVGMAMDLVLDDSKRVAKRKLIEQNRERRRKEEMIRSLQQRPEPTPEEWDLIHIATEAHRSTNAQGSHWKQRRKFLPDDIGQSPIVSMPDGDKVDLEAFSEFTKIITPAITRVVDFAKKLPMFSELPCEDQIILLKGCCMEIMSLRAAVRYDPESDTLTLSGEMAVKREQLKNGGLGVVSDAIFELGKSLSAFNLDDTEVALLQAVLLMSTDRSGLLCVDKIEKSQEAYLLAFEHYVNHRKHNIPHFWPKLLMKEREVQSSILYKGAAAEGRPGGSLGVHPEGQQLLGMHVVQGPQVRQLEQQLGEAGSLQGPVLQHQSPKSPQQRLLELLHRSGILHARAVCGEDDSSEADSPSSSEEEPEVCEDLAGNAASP
# Summary of the method: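 Read-out is the 520/495 nm emission ratio (ex 340 nm), scaled between DMSO-only wells as 0% and T3 wells as 100%. It reflects fluorescein-SRC-2 peptide recruitment to GST-TRα LBD detected via terbium anti-GST antibody.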
# THRB (gene 7068) [12] = molecular target: THRB (gene 7068) (UniProt P10828); assay: TOX21_TRB_BLA_Agonist_Followup_ratio: Tox21 Thyroid Hormone Receptor beta Agonism Beta-lactamase (BLA) Follow-Up Assay, Ratio (AID 2283954)
# THRB (gene 7068), sequence (P10828 whole entry, looked up, the tested form may be a part): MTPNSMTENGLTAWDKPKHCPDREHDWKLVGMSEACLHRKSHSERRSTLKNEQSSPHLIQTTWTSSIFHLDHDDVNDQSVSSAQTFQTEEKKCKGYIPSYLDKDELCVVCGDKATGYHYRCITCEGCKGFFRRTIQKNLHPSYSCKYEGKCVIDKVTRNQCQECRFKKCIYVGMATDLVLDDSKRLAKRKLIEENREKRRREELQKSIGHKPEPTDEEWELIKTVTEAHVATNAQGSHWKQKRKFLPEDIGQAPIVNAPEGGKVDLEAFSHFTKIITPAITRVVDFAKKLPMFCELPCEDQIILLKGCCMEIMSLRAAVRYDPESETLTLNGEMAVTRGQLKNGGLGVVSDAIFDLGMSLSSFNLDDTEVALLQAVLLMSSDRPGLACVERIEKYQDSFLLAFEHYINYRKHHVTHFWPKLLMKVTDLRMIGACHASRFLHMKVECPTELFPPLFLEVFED
# Summary of the method: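 Agonist mode: compounds (11-point, triplicate) incubated 18 h with HEK293T cells carrying GAL4-DBD/human TRβ-LBD and UAS-β-lactamase. Blue/green (460/530 nm) FRET ratio read after 2 h CCF4-AM loading; CellTiter-Glo viability run in the same plates.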
# [13] = TOX21_TRB_BLA_Agonist_Followup_viability: Viability Assessment in the Tox21 Thyroid Hormone Receptor beta Agonism Beta-lactamase (BLA) Follow-Up Assay (AID 2283956)
# Summary of the method: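 Viability was read as CellTiter-Glo luminescence in the same wells as the TRb-bla agonist read-out. HEK293T GAL4-TRb LBD cells were treated for 18 h (37C, 5% CO2) at 11 concentrations in triplicate. Fits were bidirectional versus DMSO baseline.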
# THRB (gene 7068) [14] = molecular target: THRB (gene 7068) (UniProt P10828); assay: TOX21_TRB_COA_Agonist_Followup_ratio: Tox21 Thyroid Hormone Receptor beta Agonism through Coactivator Recruitment Follow-Up Assay, Ratio (AID 2283963; active means hit-call score of the fitted dose curve at least 0.9, where 1 is the maximum; inactive means score below 0.9)
# Summary of the method: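 Signal is the 520/495 nm emission ratio (excitation 340 nm), scaled between DMSO-only wells as 0% and T3 wells as 100%. It reflects fluorescein-labeled SRC-2 peptide recruitment to GST-TRβ ligand-binding domain detected via terbium anti-GST antibody.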
# [15] = molecular target: Retinoic acid receptor RXR-alpha (Homo sapiens) (UniProt P19793); assay: TOX21_TR_RXR_BLA_Agonist_Followup_ratio: Tox21 Thyroid Hormone Receptor beta Retinoid X Receptor alpha (RXRa) Agonism Beta-lactamase (BLA) Follow-Up Assay, Ratio (AID 2283968)
# Retinoic acid receptor RXR-alpha (Homo sapiens), sequence (P19793 whole entry, looked up): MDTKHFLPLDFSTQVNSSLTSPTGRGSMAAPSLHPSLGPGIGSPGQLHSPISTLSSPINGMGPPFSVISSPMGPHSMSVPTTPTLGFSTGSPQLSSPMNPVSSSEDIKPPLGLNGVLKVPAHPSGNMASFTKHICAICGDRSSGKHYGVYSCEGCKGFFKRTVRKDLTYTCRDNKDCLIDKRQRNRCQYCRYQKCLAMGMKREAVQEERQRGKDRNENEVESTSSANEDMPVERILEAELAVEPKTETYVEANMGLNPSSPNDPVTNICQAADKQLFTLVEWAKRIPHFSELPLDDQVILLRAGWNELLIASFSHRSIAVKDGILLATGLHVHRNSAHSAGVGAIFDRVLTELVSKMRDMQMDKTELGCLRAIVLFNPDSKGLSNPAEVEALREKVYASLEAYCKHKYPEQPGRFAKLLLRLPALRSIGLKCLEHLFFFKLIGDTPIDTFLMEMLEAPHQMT
# Summary of the method: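 Agonism is scored as an increase in the 460:530 nm beta-lactamase substrate ratio over DMSO in RXRa-UAS-bla HEK293T cells exposed for 16 h to 11 compound concentrations.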
# [16] = TOX21_TR_RXR_BLA_Agonist_Followup_viability: Viability Assessment in the Tox21 Thyroid Hormone Receptor beta Retinoid X Receptor alpha (RXRa) Agonism Beta-lactamase (BLA) Follow-Up Assay (AID 2283970)
# Summary of the method: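 Luminescent ATP read (CellTiter-Glo) after 16h exposure of RXRa-UAS-bla HEK293T cells at 37C/5% CO2. Activity normalized to DMSO; signal loss scored as reduced viability.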
structure (smiles),measurement,setting,value
Cl,outcome,[1],inactive
same,outcome,[2],inactive
same,outcome,[3],inactive
same,outcome,[4],inactive
same,outcome,[5],inactive
same,outcome,[6],inactive
Cc1nnc2n1-c1sc(CCc3ccc(CC(C)C)cc3)cc1C(c1ccccc1Cl)=NC2C (stereo not drawn),AC50,[1],23000 nM (active)
same,AC50,[2],29000 nM (active)
same,AC50,[3],24800 nM (active)
same,AC50,[7],39800 nM (active)
same,AC50,[8],23000 nM (active)
same,AC50,[9],42200 nM (active)
CC1NCCOC1c1ccccc1 (stereo not drawn),outcome,[1],inactive
same,outcome,[2],inactive
same,outcome,[10],inactive
same,outcome,[9],inactive
O=[N+]([O-])O[C@H]1CO[C@H]2[C@@H]1OC[C@H]2O[N+](=O)[O-],outcome,[1],inactive
same,outcome,[2],inactive
same,outcome,[10],inactive
same,outcome,[9],inactive
COc1ccc(OC)c([C@@H](O)[C@H](C)N)c1,outcome,[1],inactive
same,outcome,[2],inactive
same,outcome,[10],inactive
same,outcome,[8],inactive
same,outcome,[9],inactive
same,AC50,[11],14900 nM (active)
same,outcome,THRA (gene 7067),inactive
same,outcome,THRB (gene 7068) [12],inactive
same,outcome,[13],inactive
same,outcome,THRB (gene 7068) [14],inactive
same,outcome,[15],inactive
same,outcome,[16],inactive
CCOC(=O)c1cn2nc(OP(=S)(OCC)OCC)cc2nc1C,outcome,[1],inactive
same,outcome,[2],inactive
same,outcome,[3],inactive
same,outcome,[9],inactive
CC(=O)O[C@H]1C[C@H](O[C@H]2[C@@H](O)C[C@H](O[C@H]3[C@@H](O)C[C@H](OC4CC[C@@]5(C)C(CC[C@@H]6[C@@H]5CC[C@]5(C)[C@@H](C7=CC(=O)OC7)[C@@H](O)C[C@]65O)C4)O[C@@H]3C)O[C@@H]2C)O[C@H](C)[C@H]1O[C@@H]1O[C@H](CO)[C@@H](O)[C@H](O)[C@H]1O (stereo partly drawn),AC50,[1],463 nM (active)
same,AC50,[2],683 nM (active)
same,AC50,[3],582 nM (active)
same,AC50,[8],473 nM (active)
CO[C@H]1[C@@H](O)C[C@H](O[C@H]2[C@@H](O)C[C@H](O[C@H]3[C@@H](O)C[C@H](O[C@H]4CC[C@@]5(C)[C@H](CC[C@@H]6[C@@H]5C[C@@H](O)[C@]5(C)[C@@H](C7=CC(=O)OC7)CC[C@]65O)C4)O[C@@H]3C)O[C@@H]2C)O[C@@H]1C,AC50,[1],109 nM (active)
same,AC50,[2],101 nM (active)
same,outcome,[10],inactive
same,AC50,[3],98.4 nM (active)
same,AC50,[8],83.6 nM (active)
same,outcome,[9],inactive
O=C(Cl)/C=C/C(=O)Cl,outcome,[1],inactive
same,outcome,[2],inactive
same,outcome,[3],inactive
same,outcome,[7],inactive
same,outcome,[8],inactive
same,outcome,[9],inactive
C[C@@H]1O[C@@H](O[C@@H]2C=C3CC[C@@H]4[C@H](CC[C@]5(C)[C@@H](c6ccc(=O)oc6)CC[C@]45O)[C@@]3(C)CC2)[C@H](O)[C@H](O)[C@H]1O,AC50,[1],9.27 nM (active)
same,AC50,[2],13.4 nM (active)
same,AC50,[3],12.3 nM (active)
same,outcome,[7],inactive
same,AC50,[8],10.8 nM (active)
same,outcome,[9],inactive
C[C@]12CC[C@H]3[C@@H](CCC4=CC(=O)CC[C@@]43C)[C@@H]1CC[C@@H]2OC(=O)CCc1ccccc1,outcome,[1],inactive
same,outcome,[2],inactive
same,outcome,[3],inactive
same,outcome,[7],inactive
same,outcome,[8],inactive
CC=C(CC)C(=O)NC(N)=O,outcome,[1],inactive
same,outcome,[2],inactive
same,outcome,[3],inactive
same,outcome,[8],inactive
same,outcome,[9],inactive
